Data published in PubChem BioAssay AID1347431 (National Center for Advancing Translational Sciences (NCATS), 2020).
Out of some 1,200 compounds screened, fewer than 10 were called active. The list is a sample of the results. Unmarked numbers belong to inactive results. The call rests on the fitted dose curve; in most records, active means well fitted curve in the direction sought with a large enough effect; inconclusive means small, poorly fitted or top-dose-only effect, or another doubt; inactive means no such curve, though single readings can be large or run the other way.

assay: Confirmatory qHTS assay for inhibitors of Activation Induced Cytidine Deaminase (AID): UDG signals; conditions: UDG coupled enzyme activity counter-screen; series mostly up to 115 µM; activity change, negative = inhibition: at the top concentration; further: 0% is about no effect
Excerpt: Assay Provider (PI) Patricia Gearhart Ph.D.
National Institute on Aging
National Institute of Health (NIH), Bethesda, MD
Assay Provider (PI) Rahul Kohli Ph.D.
Perelman School of Medicine
University of Pennsylvania, Philadelphia, PA
Activation-Induced Deaminase (AID) is a cytosine deaminase which converts cytosine into uracil within stretches of ssDNA. The presence of uracil in DNA initiates a cascade of mutagenic DNA repair to introduce point mutations and DNA double strand breaks. Specific targeting of AID to the immunoglobulin heavy chain loci (Igh) promotes mutagenesis in the antibody variable region for somatic hypermutation (SHM) or switch regions leading to class switch recombination (CSR). However, AID also plays a role in accumulating unnecessary mutations across the genome. Mis-targeting of AID results in the initiation of tumor development and leads to greater drug resistance among cancer cells when continually expressed. To identify an AID inhibitor, a small molecule library will be screened in collaboration with NCATS core facility at NIH. To confirm biological function, inhibitors will be examined in an in vitro murine B-cell activation assay and subsequent secondary validation screens. Top molecules will be further screened to identify inhibitory efficacy against a wild type primary splenocytes assay. Using these approaches, we hope to identify a small molecule with great efficacy and low toxicity for use as a molecular probe to further characterize AID's intricacies, or even as a therapeutic.
A FRET based analysis of cytosine deamination, was developed to identify potential inhibitors of AID catalytic activity. This screen has two signal output, Read 1 evaluates the AID inhibition response. The second readout (Read 2) evaluates UDG response and is uses as a counterscreen to exclude false positive inhibitors. Inhibition in AID and inactivity in the UDG signal is the desired outcome for this assay.
SEQUENCE No. (e.g., 1, 2, 3, etc.); […] (e.g., Cells, Incubation, Reagent, etc.); VALUE; DESCRIPTION
1a; Reagent; 3 uL; [4/3x] 1 uM AID/2.67 U/mL UDG
1b; Reagent; 3 uL; 2 U/mL UDG
1c; Reagent; 3 uL; 1 uM AID
2a; Compound; 46 nL; Follow-up plates (0.64 uM - 10 mM)
2b; Control; 46 nL; ATA ([…] - 10 mM)
3; Time; 10 min; incubation at room temperature
5; Time; 4 hr; incubation at room temperature
6; Reagent; 4 uL; [2x] 250 mM NaOH
7; Time; 15 sec; centrifuge at 1000 rpm
8; Time; 30 min; incubation at room temperature
9a; Detection; fluorescence (Read 1: AID); EnVision (PerkinElmer) plate reader, 540 excitation and 590 emission filters
9b; Detection; fluorescence (Read 2: UDG); EnVision (PerkinElmer) plate reader, 560 excitation and 665 emission filters
NOTES (numbers refer to sequence above)
1a; Reagents were dispensed in a medium-binding black solid-bottom Greiner plates (789176F) using a BioRptr liquid dispenser. Dispense 3 uL of [4/3x] 1 uM AID (provided by Kohli lab) and [4/3x] 2 U/mL UDG (NEB M0280L) into columns 1, 2, 5 to 48.
1b; Dispense 3 uL of [4/3x] 2 U/mL UDG into column 3.
1c; Dispense 3 uL of [4/3x] 1 uM AID into column 4.
2a; Compound (7-points [uM]: 0.64; 3.2; 16; 80; 400; 2,000; 10,000; […]) double pin-transferred (Dip Factor = 2) using the Kalypsys (Wako USA) pintool equipped with a 1536 pinhead for a final concentration range of 7.32 nM - 114 uM.
2b; 10 mM Aurintricarboxylic Acid (Sigma A1895) (ATA, 8-point, n = 2, 1:2.5 dilution in column 2) double pin-transferred (Dip Factor = 2) using the Kalypsys (Wako USA) pintool equipped with a 1536 pinhead for a [final] range of 186 nM - 114 uM.
3; Room temperature incubation.
4; Dispense 1 uL of substrate mixture from the Kohli lab [4x] […] DJC20 and [4x] 250 nM DJC23 into columns 1 to 48 .
5; Room temperature incubation.
6; Dispense 4 uL of substrate mixture [2x] 250 mM NaOH into columns 1 to 48.
7; Centrifugation step to remove bubbles.
8; Room temperature incubation
9a; Fluorescence signal (column label AID) was read using the EnVision plate reader. […]

SMILES | activity change, negative = inhibition [%]
Cc1ccc(C)c(N2CCN(CCCNC(=O)c3cnn(-c4cccc(Cl)c4)c3C3CCN(C(=O)OC(C)(C)C)CC3)CC2)c1 | -6.96
Cc1cccc(OC(C)C(=O)N2CCC(c3nc4ccccc4o3)CC2)c1C (stereo unspecified) | -9.18
COc1ccc(-c2csc3nc(-c4ccc(C)cc4)oc(=O)c23)cc1OC | -0.182
COc1ccc(OCCCn2c(=O)oc3ccc(C)cc32)cc1 | -5.37
Cc1ccc(Cl)cc1N(C)C(=O)c1cc2ccc3cccnc3c2[nH]1 | 0.172
COc1ccc(OC)c(NC(=O)Cn2c(=O)cc(C)c3c(C)nn(-c4cccc(Cl)c4C)c32)c1 | 10.9
COc1ccccc1NC(=O)c1cc2cc3ccc(OC)c(Cl)c3nc2s1 | 8.79
Cc1ccc(C)c(CSc2cn(CCNC(=O)c3cccs3)c3ccccc23)c1 | -2.36
CCOc1ccc(NC(=O)CSc2nccn2-c2cccc(C)c2C)cc1 | -4.02
CCOc1ccc(S(=O)(=O)c2c(C(=O)c3ccc(C)c(C)c3)cnc3ccccc23)cc1 | -3.6
CCC1CCCCN1C(=O)CSc1nc(-c2ccc(OC)cc2)cc(C(F)(F)F)n1 (stereo unspecified) | -16.9
CCn1cc(C(=O)NCc2ccccc2OC)c(=O)c2cc(S(=O)(=O)N3CCCCC3)ccc21 | -14.6
Cc1ccccc1OCC(=O)Nc1cccc(C(=O)OCc2cc(=O)n3c(C)csc3n2)c1 | 1.99
COc1ccc(CC(=O)N(Cc2nc(-c3ccc(C)cc3)no2)C(C)C)cc1 | 5.81
Cc1ccccc1-c1nc(CS(=O)CC(=O)N2CCN(c3cc(Cl)ccc3C)CC2)c(C)o1 (stereo unspecified) | -9.14
CS(=O)(=O)N(Cc1ccccc1)c1ccc(C(=O)Nc2ccc(Cl)cc2)cc1 | 2.66
CCOC(=O)c1cc(-c2ccc(C)cc2)n(CCC(=O)Nc2ccc(OC)c(OC)c2)c1C | 1.84
Cc1nc2c(-c3ccccc3)c(C)nn2c(C)c1CCC(=O)N1CCN(c2ccc(F)cc2)CC1 | 0.55
C=Cc1ccc(CSc2nc(-c3ccc(C)cc3)nc3c2Cc2c(CO)cnc(C)c2O3)cc1 | -10.6
CCc1ccc(CN(Cc2ccco2)C(=O)c2ccc(OC)cc2)cc1 | -8.82
COc1ccc(CC(=O)NCC(c2cccs2)S(=O)(=O)c2ccc(Cl)cc2)cc1 (stereo unspecified) | -11.8
Cc1cc(N(C)Cc2ccccc2)n2nc(-c3ccc(C(C)(C)C)cc3)nc2n1 | -13.6
Cc1cc(C)cc(Nc2nc3cc(Cl)c(Cl)cc3nc2-n2nc(C)cc2C)c1 | 4.6

SMILES | activity change, negative = inhibition [%]
N#CC1=C2SCN(C3CCCCC3)CN2C(=O)CC1c1c(F)cccc1Cl (stereo unspecified) | -4.69
Cc1c(C(=O)N(C)Cc2ccccc2)sc2nc(-c3ccc(F)cc3)cn12 | -10.1
CCOC(=O)c1cccc(NC(=O)c2oc3c(c2C)-c2nn(CC)cc2CC3)c1 | -7.26
COc1ccc(OCC(=O)NCC(c2ccc(Cl)cc2)N2CCCCC2)cc1 (stereo unspecified) | -10.1
CC1CCCCN1C(=O)c1ccc2c(c1)N(Cc1ccc(Cl)cc1)C(=O)c1ccccc1S2=O (stereo unspecified) | 0.84
Cc1ccc(Cl)cc1N1CCN(C(=O)Cn2cnc3nc4c(cc3c2=O)CCCC4)CC1 | -9.53
CC(C)(C)C1CCc2c(sc(NC(=O)c3ccccc3F)c2C(=O)NCc2ccco2)C1 (stereo unspecified) | -16.7
COc1ccc(C(=O)N2CCc3cc(OC)c(OC)cc3C2COc2ccccc2OC)cc1 (stereo unspecified) | -10.4
COc1ccc(CCN2CCC(CNC(=O)c3cnn(-c4ccc(C)cc4)c3C3CCN(C(=O)OC(C)(C)C)CC3)CC2)cc1 | -7.6
Cc1ccc(CNC(=O)C2CCCN(c3nc4ccccc4n4cccc34)C2)cc1 (stereo unspecified) | -0.725
COC(=O)c1ccc(CSc2nnc3ccc4ccccc4n23)cc1 | 1.41
Cc1cccc(N2CCN(C(=O)c3cccn3-c3nnc(N4CCCCC4)s3)CC2)c1C | -2.85
Cc1ccc(-c2cn(-c3cccc(Cl)c3)c(S(=O)(=O)CC(=O)Nc3cccc(C)c3)n2)cc1 | -10.9
Cc1ccc2c(c1)C(c1ccc(F)cc1)N(C(=O)COc1ccc(Cl)cc1Cl)CC(=O)N2 (stereo unspecified) | -0.309
CCC(C(=O)N1CCN(c2ccccc2)CC1)n1nc(C)n2c(cc3sccc32)c1=O (stereo unspecified) | -0.471
CCOc1ccccc1CNC(=O)c1cnc2sc(N3CCCCCC3)nn2c1=O | 1.93
COc1ccc(N2CCN(C(=O)c3nn(C)c4c3CSc3ccccc3-4)CC2)cc1 | -14.2
Cc1cccn2c(=O)c3cc(C(=O)N(Cc4ccccc4)C(C)C)sc3nc12 | 3.34
CCCCN(CC)CCNC(=O)C1CCN(c2nnc(C)c3c(C)n(-c4ccc(C)cc4)nc23)CC1 | -1.82
CCOC(=O)c1c(C)oc2nc(C)nc(N(CC(C)C)CC(C)C)c12 | -17.5
CCCN(CCC)CCNC(=O)c1cc2c(-c3ccc(Cl)cc3)nn(C)c2s1 | -0.229
CCCCN(CCCC)CC(O)Cn1cc(/C=C/C(=O)c2ccccc2)c2ccccc21 (stereo unspecified) | -1.73
COc1cccc(N2CCN(C(=O)c3cnn(-c4ccc(C)cc4C)c3C3CCN(C(=O)OC(C)(C)C)CC3)CC2)c1 | -4.76
